Laboratory results taken from PubChem BioAssay AID1645882 (National Center for Advancing Translational Sciences (NCATS), 2021).
“And” between values parts separate entries of the source, which are not always exact repeats. Equal entries are not always repeated. In all, about 16,000 compounds went through this assay and about 120 (0.75%) were called active. About 4% were inconclusive and are not listed. The full list was thinned out, with actives kept by preference. Where a structure was tested more than once in an assay, its records may differ in their call. Values without a mark were called inactive. Calls follow the shape of the dose curve; as a rule, active = well fitted inhibition curve with a large enough effect; inconclusive = small, poorly fitted or top-dose-only effect; inactive = no such curve, though single readings can be large or run the other way.

These compounds were tested against Rap guanine nucleotide exchange factor 3 (Homo sapiens) (UniProt O95398) (assay: Validation qHTS for antagonist of cAMP-regulated guanine nucleotide exchange factor 3 (EPAC1)). Conditions: EPAC1 Rap1B-BODIPY-GDP exchange, fluorescence; series mostly up to 150 µM; activity change, negative = inhibition: at the top concentration.
In short: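 EPAC1 (100 nM) mixed with 250 nM RAP1B-BODIPY-GDP and 50 uM GDP; compounds in concentration series, 5 min at room temperature. Fluorescence (ex 480/em 540 nm) read every 5 min for 30 min; normalized to ATA control and DMSO.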
Also: nearly all actives have a fitted effect of over 75% in size.
Potency is read from the fitted curve at half-maximal effect.

Rap guanine nucleotide exchange factor 3 (Homo sapiens), sequence (O95398 whole entry, looked up): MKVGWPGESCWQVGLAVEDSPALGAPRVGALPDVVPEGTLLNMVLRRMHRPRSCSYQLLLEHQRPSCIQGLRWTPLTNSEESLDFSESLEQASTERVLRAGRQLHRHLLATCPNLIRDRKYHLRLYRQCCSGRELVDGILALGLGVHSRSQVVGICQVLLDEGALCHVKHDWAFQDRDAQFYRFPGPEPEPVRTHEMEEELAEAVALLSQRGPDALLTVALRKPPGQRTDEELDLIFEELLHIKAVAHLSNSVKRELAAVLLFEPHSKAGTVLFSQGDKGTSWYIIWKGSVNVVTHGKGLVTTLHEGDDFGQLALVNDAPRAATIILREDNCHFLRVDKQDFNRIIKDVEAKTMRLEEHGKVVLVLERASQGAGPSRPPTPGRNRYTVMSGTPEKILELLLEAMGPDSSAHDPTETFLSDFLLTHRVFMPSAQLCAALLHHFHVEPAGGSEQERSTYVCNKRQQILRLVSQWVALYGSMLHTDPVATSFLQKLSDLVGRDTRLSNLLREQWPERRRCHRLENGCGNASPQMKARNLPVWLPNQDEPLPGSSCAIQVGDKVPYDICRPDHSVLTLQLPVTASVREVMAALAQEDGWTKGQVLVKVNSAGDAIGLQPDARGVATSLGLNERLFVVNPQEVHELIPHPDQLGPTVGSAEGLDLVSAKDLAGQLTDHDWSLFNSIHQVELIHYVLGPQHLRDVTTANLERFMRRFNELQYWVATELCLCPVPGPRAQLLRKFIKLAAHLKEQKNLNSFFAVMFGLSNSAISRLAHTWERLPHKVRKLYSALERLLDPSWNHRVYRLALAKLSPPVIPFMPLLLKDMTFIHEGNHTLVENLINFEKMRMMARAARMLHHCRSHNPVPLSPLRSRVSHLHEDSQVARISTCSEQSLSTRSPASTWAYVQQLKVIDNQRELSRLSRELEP

For `CC(C)c1c(C(=O)NCC(C)(C)N2CCOCC2)cnn1-c1nccc(-c2ccccc2F)n1`, which “activity change, negative = inhibition” value is on record?
Its value is 5.19%.

With `Oc1ccc(CCNCCCCCCNCCc2ccccc2)cc1O` as the compound, how does the “activity change, negative = inhibition” value read?
Its value is 19%.

Which “activity change, negative = inhibition” value does the source give for `Cc1c(C)c2c(c(C)c1O)CCC(C)(CCCC(C)CCCC(C)CCCC(C)C)O2` (centres undefined) here?
The value was -7.36%.

With `COc1ccc2c(c1)c(CC(=O)O)c(C)n2Cc1ccc(Cl)cc1` as the compound, how does the “activity change, negative = inhibition” value read?
Its value is -6.29% [at 75.8 µM].

`COc1cc(-c2ccc(N=Nc3ccc4c(S(=O)(=O)O)cc(S(=O)(=O)O)c(N)c4c3O)c(OC)c2)ccc1N=Nc1ccc2c(S(=O)(=O)O)cc(S(=O)(=O)O)c(N)c2c1O` was tested. Which Potency did it give?
Its Potency is 31.6 µM (active).

What about the activity change, negative = inhibition of the same compound?
Its activity change, negative = inhibition is 12.3% [at 27.4 µM].

With `Nc1ncnc2c1nc(Br)n2[C@H]1O[C@H]2COP(=O)(O)O[C@H]2[C@@H]1O` as the compound, how does the Potency read?
Its Potency is 2.51 µM (active).

How did the “activity change, negative = inhibition” value turn out when `Cc1noc(C)c1-c1cc(N(C)C)ncn1` was run?
Its value is 17.9%.

`Cc1cc(NC(=O)Nc2ccc(N(C)C)cc2)c2cc(F)cc(F)c2n1` was tested. Which “activity change, negative = inhibition” value did it give?
Its value is -16.4%.

`CCCCCCCCCCC/C=C\C/C=C\CCCC(=O)O` was tested. Which “activity change, negative = inhibition” value did it give?
The value was -8.31% [at 15.3 µM].

`Cc1cc(-c2ccc(N=Nc3ccc4c(S(=O)(=O)O)cc(S(=O)(=O)O)c(N)c4c3O)c(C)c2)ccc1N=Nc1ccc2c(S(=O)(=O)O)cc(S(=O)(=O)O)c(N)c2c1O` was tested. Which Potency did it give?
Its Potency is 20 µM (active) and 50.1 µM (active) and 31.6 µM (active).

With `Fc1ccc(Nc2ccnc(-c3ccc4c(c3)OCO4)n2)cc1` as the compound, how does the “activity change, negative = inhibition” value read?
The value was -16.5%.

How did the “activity change, negative = inhibition” value turn out when `C#CCN(Cc1nc(N2CCOCC2)c2ccc(Cl)cc2n1)Cc1ccco1` was run?
Its value is 18.9%.

Which “activity change, negative = inhibition” value does the source give for `Cc1cc(O)c(C=O)c(O)c1C(=O)O` here?
Its value is -4.66%.

Which Potency does the source give for `COc1cccc(-c2nc(N3CCNCC3)c3ccccc3n2)c1` here?
The Potency was “inactive”.

Which “activity change, negative = inhibition” value does the source give for `Cc1cc(-c2ccnc(-n3ncc(C(=O)NCCc4cccnc4)c3C)n2)c(C)s1` here?
The value was 6.29%.

Which “activity change, negative = inhibition” value does the source give for `COc1cccc(Cn2c(=O)c(-c3cc(F)cc(F)c3)nc3cncnc32)c1` here?
The value was 0.958%.

How did the Potency turn out when `Cc1cc(C(C#N)c2ccc(Cl)cc2)c(Cl)cc1NC(=O)c1cc(I)cc(I)c1O` (centres undefined) was run?
Its Potency is 50.1 µM (active).

For `COc1ccc(-c2nc3cnc(Nc4ccccc4)nc3n(Cc3cccs3)c2=O)cc1`, which “activity change, negative = inhibition” value is on record?
The value was -3.69%.

With `Oc1cc(O)c2c(c1)O[C@H](c1ccc(O)c(O)c1)[C@H](O)C2` as the compound, how does the Potency read?
Its Potency is 79.4 µM (active).

Which Potency does the source give for `CCCCc1oc2ccccc2c1C(=O)c1cc(I)c(OCCN(CC)CC)c(I)c1` here?
The Potency was “inactive”.

With `CC(=O)Oc1c(-c2ccccc2)oc2c(CC=C(C)C)c3c(c(OC(C)=O)c2c1=O)C=CC(C)(C)O3` as the compound, how does the “activity change, negative = inhibition” value read?
The value was 6.65%.

`CCOc1nc2cccc(C(=O)O)c2n1Cc1ccc(-c2ccccc2-c2nn[nH]n2)cc1` was tested. Which “activity change, negative = inhibition” value did it give?
The value was 9.91%.

How did the “activity change, negative = inhibition” value turn out when `CCC1C(=O)NCCN1Cc1ccc2c(c1)CN(Cc1cc(OC)ccc1OC)CCO2` (centres undefined) was run?
The value was 27.6%.

With `CC(=O)Oc1c2c(c3c(c1CC=C(C)C)O[C@@]14C(=CC5CC1C(C)(C)OC4(C/C=C(\C)C(=O)O)C5=O)C3=O)OC(C)(CCC=C(C)C)C=C2` (some centres undefined) as the compound, how does the Potency read?
The Potency was 89.1 µM (active).

For `Cc1cc(N)c2cc(NC(=O)Nc3ccc4nc(C)cc(N)c4c3)ccc2n1`, which Potency is on record?
Its Potency is 28.2 µM (active).

With `O=S(=O)(O)c1cc(I)c(O)c2ncccc12` as the compound, how does the “activity change, negative = inhibition” value read?
Its value is 15.7%.

For `COCC(=O)Nc1cc(C(=O)N2CCCC(C(N)=O)C2)cc2nc(-c3ccccc3)n(C)c12` (centres undefined), which “activity change, negative = inhibition” value is on record?
Its value is 7.12%.

Which “activity change, negative = inhibition” value does the source give for `CCCCCCCCCCCCN1[C@@H](CC(=O)OC)c2cc(C(F)(F)F)ccc2S1(=O)=O` here?
Its value is -0.938%.

With `O=C(c1cccnc1)C1CCCN(Cc2ccc3c(c2)CN(C(=O)c2cccc(Cl)c2)CCO3)C1` (centres undefined) as the compound, how does the “activity change, negative = inhibition” value read?
The value was 15.7%.

Which “activity change, negative = inhibition” value does the source give for `COc1ccccc1CNc1nc(-c2ccc(N(C)C)cc2)nc2ccccc12` here?
Its value is 12.9%.

With `CCOc1nc2cccc(C(=O)OC(C)OC(=O)OC3CCCCC3)c2n1Cc1ccc(-c2ccccc2-c2nn[nH]n2)cc1` (centres undefined) as the compound, how does the Potency read?
The Potency was 89.1 µM (active).

Which “activity change, negative = inhibition” value does the source give for `COC(=O)/C(C)=C/CC12OC(C)(C)C3CC(C=C4C(=O)c5cc6c(c(CCC(C)(C)Cl)c5OC431)OC1(C)CCC(=C(C)C)C6C1)C2=O` (centres undefined) here?
The value was 5.06%.

How did the “activity change, negative = inhibition” value turn out when `CC1CC[C@@]2(C(=O)O)CC[C@]3(C)C(=CCC4[C@@]5(C)CCC(O)C(C)(C)C5CC[C@@]43C)C2C1C` (some centres undefined) was run?
The value was 4.6%.

Which Potency does the source give for `O=c1cc(-c2ccc(O)c(O)c2)oc2cc(OC3OC(CO)C(O)C(O)C3O)cc(O)c12` (centres undefined) here?
The Potency was 39.8 µM (active).

Which “activity change, negative = inhibition” value does the source give for `CCOc1cc(OCC)c(C(=O)CCC(=O)O)cc1OCC` here?
Its value is 19.1%.

Which Potency does the source give for `O=S(=O)(NCc1nc(N2CCCC2)c2cc(Cl)ccc2n1)c1ccccc1OC(F)(F)F` here?
The Potency was “inactive”.

Which “activity change, negative = inhibition” value does the source give for `CN(C)c1ccc(/C=C/c2ccnc3c(-c4ccccc4)cccc23)cc1` here?
The value was 17.8%.

How did the “activity change, negative = inhibition” value turn out when `O=C1CCC(=O)N1CO` was run?
The value was 7.5%.

How did the “activity change, negative = inhibition” value turn out when `O=S(=O)(c1ccccc1)N1CCC2(CCCN(c3ccccc3)C2)CC1` was run?
The value was 5.08%.

Which Potency does the source give for `CCCc1c(OCCCOc2ccc(OCC(=O)O)cc2)ccc(CC=O)c1O` here?
The Potency was 100 µM (active).

For `CC(=O)c1ccc2oc3ccccc3c(=O)c2c1`, which Potency is on record?
The Potency was “inactive”.

With `COc1ccc2c3c1O[C@H]1C[C@H](O)C=C[C@@]31CCN(C)C2` as the compound, how does the “activity change, negative = inhibition” value read?
The value was -4.36%.

`COc1ccccc1C1CN(CCNC(=O)c2cscn2)Cc2ccccc2O1` (centres undefined) was tested. Which “activity change, negative = inhibition” value did it give?
Its value is -26.1%.
